Hits are enriched below; roughly 2.9% of the tested compounds scored in any of these assays.
HSF1 activator = increases HSF-1 driven luciferase reporter signal; NIH3T3-HGL HSF-1 luciferase reporter, MG132, 8 h; 100% = twice DMSO control signal; activation, % at 9 µM; 1.7% of 300,000 active; AID 504408;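 active = mean replicate activation of at least 50% with a set share of replicates each reaching 50%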
S1P4 ag = human S1P4 receptor agonism | O95977 | activation, % at 4.98 µM | S1P4-expressing cell line, agonist reporter assay | 0.35% of 220,000 active; in the data active = activation above about 11%
HSF1 inhib = HSF1 inhibition; NIH3T3-HGL HSE-luciferase, MG132-induced, luminescence 8 h; stronger effect = lower value; activity change, negative = inhibition, % at 7.5 µM (by protocol); 0.77% of 300,000 active; AID 2098;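 active = more than half of replicate wells show activity change below -50%, luminescence cut by over half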;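 also: luciferase reports HSF-1 transcriptional activity via heat shock element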
S1P3 antag = blocks the human S1P3 receptor | 0.27% of 170,000 active | CHO S1P3 NFAT-BLA reporter, FRET fluorescence, antagonist mode | inhibition, % at 4.98 µM;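 active = inhibition above the plate cutoff, the mean inhibition of test wells on that plate plus 3 SD, cut at about 28% in these data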;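 also: cells challenged with S1P at its EC80 of 0.8 µM; blue over green emission ratio from cleaved BLA substrate after 4 h stimulation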
Target sequence (Q99500 whole entry, looked up): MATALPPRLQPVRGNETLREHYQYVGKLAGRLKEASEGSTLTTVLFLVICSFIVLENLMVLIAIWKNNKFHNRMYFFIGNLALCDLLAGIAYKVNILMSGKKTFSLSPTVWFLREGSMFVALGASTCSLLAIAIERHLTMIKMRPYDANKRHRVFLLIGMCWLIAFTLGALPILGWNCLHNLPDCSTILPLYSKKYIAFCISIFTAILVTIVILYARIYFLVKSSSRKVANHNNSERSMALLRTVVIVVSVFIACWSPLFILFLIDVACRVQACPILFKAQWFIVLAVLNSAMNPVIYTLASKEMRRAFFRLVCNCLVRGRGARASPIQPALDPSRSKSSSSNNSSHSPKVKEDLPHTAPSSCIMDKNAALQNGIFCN
S1P4 antagonist = blocks the human S1P4 receptor | 0.26% of 220,000 active | O95977 | inhibition, % at 4.98 µM | S1P4-expressing cells, antagonist mode, reporter read-out; in the data active = inhibition above about 29%
Hsp70 activator = transcriptional activators of Hsp70; activation, % at 10 µM; 0.04% of 200,000 active; HeLa Hsp70 promoter luciferase reporter, luminescence; scaled: vehicle 0, proteasome-inhibitor control 100%;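 active = activation above the mean across all tested compounds plus 3 SD, cutoff set per campaign, cut at about 5.5% in these data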
Numbers stand for hits.

How did O=C(Nc1ccc2c(c1)C(=O)NC2=O)c1cccc(C(F)(F)F)c1 do in these assays?
HSF1 activator: inactive; HSF1 inhib: inactive

How did CCc1cc(=O)oc2c(CNCc3ccccc3F)c(O)c(Cl)cc12 do in these assays?
HSF1 activator: 64.5; HSF1 inhib: inactive

What do the screens show for `Cc1ccccc1C(=O)NCCOc1ccccc1Cl`?
HSF1 activator: 70; HSF1 inhib: inactive

How did CC(/C=C1\SC(=S)N(CCC(=O)Nc2cccc(C(=O)O)c2)C1=O)=C\c1ccccc1 do in these assays?
HSF1 activator: inactive; HSF1 inhib: inactive

Results for Cc1cccc(NC(=O)N2CCc3ccccc3C2)c1C ?
HSF1 activator: inactive; HSF1 inhib: inactive

What do the screens show for `O=C1CCN(S(=O)(=O)c2ccc(Cl)cc2)CCN1`?
HSF1 activator: inactive; S1P4 ag: inactive; HSF1 inhib: inactive; S1P3 antag: inactive; S1P4 antagonist: inactive

What do the screens show for `CCOc1ccc(OCC)c(NC(=O)CSc2nnc(C3CC3)n2CC)c1`?
HSF1 activator: inactive; HSF1 inhib: inactive

How did Cc1cc(NC(=O)c2ccc(C)c([N+](=O)[O-])c2)no1 do in these assays?
HSF1 activator: inactive; S1P4 ag: inactive; HSF1 inhib: inactive; S1P3 antag: inactive; S1P4 antagonist: inactive; Hsp70 activator: inactive

Results for CCC(=O)c1ccc(N2CCN(C(=O)c3ccccc3)CC2)c(F)c1 ?
HSF1 activator: inactive; S1P4 ag: inactive; HSF1 inhib: inactive; S1P3 antag: inactive; S1P4 antagonist: inactive; Hsp70 activator: inactive

Results for Cc1ccc(N2CN=c3s/c(=C\c4ccccn4)c(=O)n3C2)cc1 ?
HSF1 activator: inactive; S1P4 ag: inactive; HSF1 inhib: -52; S1P3 antag: inactive; S1P4 antagonist: inactive; Hsp70 activator: inactive

Results for CN(NC1OC(=O)c2ccccc21)c1ccc(C(F)(F)F)cc1[N+](=O)[O-] (stereo not given) ?
HSF1 activator: inactive; S1P4 ag: inactive; HSF1 inhib: -59; S1P3 antag: inactive; S1P4 antagonist: inactive

How did COc1ccc(OC)c(NC(=O)CSc2nc3ccccc3cc2Cc2ccccc2)c1 do in these assays?
HSF1 activator: inactive; S1P4 ag: inactive; HSF1 inhib: -54; S1P4 antagonist: inactive; Hsp70 activator: inactive

Results for CN(CC(=O)Nc1ccc(F)cc1)C(=O)COC(=O)c1cc(S(=O)(=O)N(C)C)ccc1N1CCCC1 ?
HSF1 activator: inactive; HSF1 inhib: -68.2

How did C[C@H](CO)NC(=O)[C@H](C)[C@H]1C[C@]1(C)[C@H](NC(=O)OCc1ccccc1)c1ccccc1 do in these assays?
HSF1 activator: inactive; S1P4 ag: inactive; HSF1 inhib: inactive; S1P3 antag: inactive; S1P4 antagonist: inactive; Hsp70 activator: inactive

Results for Cc1ccc(N(CC(=O)NC2CCCC2)C(=O)CNC(=O)c2cccs2)cc1C ?
HSF1 activator: inactive; HSF1 inhib: inactive

Results for Cc1oncc1C(=O)Nc1ccc2ccccc2c1 ?
HSF1 activator: 66; HSF1 inhib: inactive

How did COc1ccc(C(=O)Nn2c(SCC(=O)NCc3ccco3)nc3ccccc3c2=O)cc1 do in these assays?
HSF1 activator: inactive; S1P4 ag: inactive; HSF1 inhib: -75; S1P3 antag: inactive; S1P4 antagonist: inactive; Hsp70 activator: inactive

What do the screens show for `COC(=O)C1C(=O)c2c([nH]c(C(=O)OC3CCCCC3)c2C)CC1C` (stereo not given)?
HSF1 activator: 68.3; S1P4 ag: inactive; HSF1 inhib: inactive; S1P3 antag: inactive; S1P4 antagonist: inactive; Hsp70 activator: inactive

Results for CC(=O)N=c1sccn1CC(=O)c1ccc([N+](=O)[O-])cc1 ?
HSF1 activator: 58; S1P4 ag: inactive; HSF1 inhib: inactive; S1P4 antagonist: inactive; Hsp70 activator: inactive

How did Cc1ccc(OCC(=O)OCC(=O)c2c(N)n(C)c(=O)n(C)c2=O)cc1C do in these assays?
HSF1 activator: inactive; S1P4 ag: inactive; HSF1 inhib: inactive; S1P4 antagonist: inactive; Hsp70 activator: inactive

What do the screens show for `COC(=O)N=Nc1c(O)[nH]c2ccc(Br)cc12`?
HSF1 activator: inactive; S1P4 ag: inactive; HSF1 inhib: inactive; S1P3 antag: inactive; S1P4 antagonist: inactive

Source: PubChem (several laboratories)
